# From article PMC12136788
# In all, about 24,000 sequences were measured (“enrichment r”: median about 0.99, highest 2% from about 3.7 on). The entries come from a sample that favours the highest values as a whole.
# T1: UNK ZnF1-3 (human, UniProt Q9C0B0 31-174)
# T1 sequence: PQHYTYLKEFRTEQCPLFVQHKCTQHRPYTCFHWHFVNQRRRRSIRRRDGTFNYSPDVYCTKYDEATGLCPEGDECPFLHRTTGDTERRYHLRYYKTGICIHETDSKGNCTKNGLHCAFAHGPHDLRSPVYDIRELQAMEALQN
# B1: chr5:64741823:64741824:+_ENSMUSG00000029174_ENSMUST00000119756|mus_mus|motif|central (ssRNA)
# RNA: GGGAGUUCUACAGUCCGACGAUCAAUAAAUAUGUCAGACCCCACAGCUACAGGUCCCACACUAGCAAUAACAGGGAAUCGGAAAACUGUGAUUUCCUUAUGAAACAUUUACCUGUGACUUGAAAGGGUAAGCAAAAACCAUACCAACAGAGGAUUGAGCAUCA
# B2: chr16:94664741:94664742:+_ENSMUSG00000040785_ENSMUST00000117648|mus_hu|mus_mus_mus_hu_False|1_98 (ssRNA)
# RNA: GGGAGUUCUACAGUCCGACGAUCUGGUACUGAUCUUUGCAUUGGAUAUUCAGGAGAAAGGCUGGCCAAGGGUGUAUAUAUGCUGGUGUACUGGGGCAAACCUGGUAACACGUUUAUGUAUGCUGGCGGUGUCUGGGUGCCAAACAACAGAGGAUUGAGCAUCA
# B3: chr1:44133529:44133530:+_ENSG00000066135_ENST00000372396|hu_mus|FALSE|FALSE (ssRNA)
# RNA: GGGAGUUCUACAGUCCGACGAUCGAACUCGGCUGCUUCCGGUGUGGGCAGAGUGUGGUCAAUAACCAUGCUGUCCUUCCCAGCUUUCCAAAGUUUGUAGCGUUCCGGCUGGAACCUCCUCACGAACACGUCCAUGGAGAUCUUCAACAGAGGAUUGAGCAUCA
# B4: chr10:75008345:75008346:-_ENSG00000213551_ENST00000372950|hu_hu|motif|central (ssRNA)
# RNA: GGGAGUUCUACAGUCCGACGAUCCUAUAUCUUAGUCACACACCAGAGUUAAGCCAUCUGUCUUUGCUCAUUUUUCCCUCGGUGGACAACAUAAUAUGUUGGGAAGGGCUUUCCAGGAGGGCAUAACCGGGAGAUGAAUCUUACCAACAGAGGAUUGAGCAUCA
# B5: chr1:225611761:225611762:-_ENSG00000143815_ENST00000272163|hu_mus|hu_hu_hu_mus_True|8_88 (ssRNA)
# RNA: GGGAGUUCUACAGUCCGACGAUCCCAGGCCAUCGGCCUCUGACCACUUCACCAUCGACAAACUUCCUACUUGGCAUUUUCUAAAAUUAGUCUGGCCGCGCUCCGGCGGGAACUCCAGCCACUCCAGGGAGAAUAGUAGCAGCCCAACAGAGGAUUGAGCAUCA
# B6: chr2:179515052:179515053:+_ENSMUSG00000000305_ENSMUST00000000314|mus_hu|FALSE|FALSE (ssRNA)
# RNA: GGGAGUUCUACAGUCCGACGAUCGCUGUCCCAUGCAGUCACCGUGAACGCCACCUGCUCGGAGGGGACCUGCAGCUCCCGGGUGGCGAAGACUGUCCCAUCUGCCCCAACUUUGAAGUCCAUGCUGUUGGUCUCAUAUUGUGUCAACAGAGGAUUGAGCAUCA
# B7: chr11:99246628:99246629:-_ENSMUSG00000019761_ENSMUST00000103131|mus_mus|FALSE|FALSE (ssRNA)
# RNA: GGGAGUUCUACAGUCCGACGAUCAUAGUUUGCAUCAGUAAGAAAGUUUAUUGAAAUUUAUUAGUAAAUGAGAAAUUAAUAAGUAAGUGAGAAAGUUUUCUUCUUUUUUCUCCACAAAAGAACACUUUCUGAUAGAUGAAAAGACAACAGAGGAUUGAGCAUCA
# B8: chr6:13577978:13577979:-_ENSMUSG00000042742_ENSMUST00000045235|mus_hu|FALSE|FALSE (ssRNA)
# RNA: GGGAGUUCUACAGUCCGACGAUCAAAAAGAAUUAUCACCAAUUACAAAAAGUUCAGUAAAUAUUGGAUCAUCAGACAAAAAAGGAACAUAAAAUGACUUUCUGUAACAUCACAAUUUUAGUUAGAAAAAAGAAAAAGAUAAGUCAACAGAGGAUUGAGCAUCA
# B9: chr19:15271055:15271056:-_ENSG00000074181_ENST00000263388|hu_mus|FALSE|FALSE (ssRNA)
# RNA: GGGAGUUCUACAGUCCGACGAUCAUAUAUAUUUUGUAAAAAAUAAUAAUAAUAAUAAGUUUGUUUAAAUGAAUUUGUCUCUAUACAAAAUGUAAAAAAGAAAAAAAUAAUAACUCACUCUUGUCAGAGUGUGAGACAAUGAGACAACAGAGGAUUGAGCAUCA
# B10: chr11:31834330:31834331:+_ENSMUSG00000020300_ENSMUST00000109412|mus_mus|FALSE|FALSE (ssRNA)
# RNA: GGGAGUUCUACAGUCCGACGAUCAUAAAGUUCAGAGUAAUAGAUAAUCAUUGUUUAUGCCCUGUAAAGAAGUGGAACCAAAUCAUCUGUAAACACGCUUGUCACACAAUCACAAGUAAAUAUUAGCAGAAUAACAAUUUCUUACAACAGAGGAUUGAGCAUCA
# B11: chr4:95690885:95690886:+_ENSMUSG00000028572_ENSMUST00000156910|mus_mus|mus_mus_mus_hu_False|8_78 (ssRNA)
# RNA: GGGAGUUCUACAGUCCGACGAUCUUUAGAAAAUGUUAAAUACCAUGCUAAAAUAUUGUAAUUUUAAUAUUUUAUUUUACCAGAAGUCACAGGCAAGCAGACACUACAAGAAUAUAUGAAAAUGAAACAACAGUGUAUAACUGUCAACAGAGGAUUGAGCAUCA
# B12: chr3:169711627:169711628:+_ENSG00000008952_ENST00000337002|hu_hu|motif|central (ssRNA)
# RNA: GGGAGUUCUACAGUCCGACGAUCUAAAAACAUACCCUUACAUGGUCUUAAUUUUAUGAAUUUAAGUGUUGAGAAAUAUCGGAAUAAUAAGUAACAAUUAAAAUAAAAUGUUUUAUUUGUAAAUUAUGUACAGAAUACACUUUACAACAGAGGAUUGAGCAUCA
# B13: 13037762_13037882_4555_3pUTR_ENSMUSG00000029571_ENSMUST00000031556|mouse|control|control (ssRNA)
# RNA: GGGAGUUCUACAGUCCGACGAUCUAAAAGGUACUCCUAUUUUAAAAACAUAUGAAUGAAACUAUCUUCUAAAAUAAGACGCAAUGUGUUAACAACCAGUUGAUUUAAGCACUUUAAAAGGCAGAAUGGAAAAGUCGGCACACCCAACAGAGGAUUGAGCAUCA
# B14: chr7:7676484:7676485:-_ENSG00000106399_ENST00000223129|hu_mus|FALSE|FALSE (ssRNA)
# RNA: GGGAGUUCUACAGUCCGACGAUCAAGUAUCACUUUUAAAAAAAGUUUAUAAAAAGGCUUAGUUGUAAACUGUCAUAAUAGAUUUACAAAAAAAUAUAUAUAUAUAAAAGAACAAAUUAAAUAUUAGAAAUUAUAGGAGUCGCUCAACAGAGGAUUGAGCAUCA
# B15: chr1:90180492:90180493:+_ENSG00000171488_ENST00000370454|hu_hu|motif|central (ssRNA)
# RNA: GGGAGUUCUACAGUCCGACGAUCUUUCAUUUGCUCCCGGACGUCAGAAGGCAGAGUUUCAAACAGAGCAUCUUCGGCAACGGAACCAGCUCGCUUCAGAGCCCGACAGUCACCCAGUUCAGGAGGGAGGAUUUCAAAGUGAUUCAACAGAGGAUUGAGCAUCA
# B16: chr1:39494447:39494448:+_ENSG00000168653_ENST00000372967|hu_mus|hu_hu_hu_mus_False|38_58 (ssRNA)
# RNA: GGGAGUUCUACAGUCCGACGAUCGCACCGAGCGGCGUUCUUAUAGGGCUGUUCUGCGCUUAGGAACAUAAAGUGCCGAUCUAUGUUGAUGCCCAGCCUUUUCUGGAUGUCAAGGAAAGGCAUGGCUCUGCAGUGCCCUUGUCACAACAGAGGAUUGAGCAUCA
# B17: 131003253_131003911_1761_CDS_ENSMUSG00000068267_ENSMUST00000089510|mouse|control|control (ssRNA)
# RNA: GGGAGUUCUACAGUCCGACGAUCCAAGGGCCAAAGACUGGGCCAGAGAAAGGGAUCUGGGGAGGUGGAAAGCAGGCAGAGGCAGGCUCGGUUCUUCCUAGUCACGUGGACCAGAUCGUGUUCCAAAUGAAGGAUGUGACUCUGCAACAGAGGAUUGAGCAUCA
# B18: chr7:7679991:7679992:-_ENSG00000106399_ENST00000396682|hu_hu|hu_hu_hu_mus_False|48_58 (ssRNA)
# RNA: GGGAGUUCUACAGUCCGACGAUCUGGGAUGAAUCUUUUCCAGCUUCCCCACGAAGCACACGGGCCGGUCGAUAUACUGAGCUAGCAUGCCGGCGUUGACGCGCGCUUUGGGGAGCUGCAUUAUGUCCUCCAUGAUUCUGCCGCCAACAGAGGAUUGAGCAUCA
# B19: chr7:75932113:75932114:+_ENSG00000106211_ENST00000248553|hu_hu|hu_hu_hu_mus_False|38_78 (ssRNA)
# RNA: GGGAGUUCUACAGUCCGACGAUCCUGCGACCACUCAUCGGGCAACCGGGGCACCCCGAAGGCCUGGUCGAAGAGGCGGCUGUGUGCAGGGUACCAGCGGAAGGGGUGUUCCCAGCUCGGGCUCCGCAGCAGCGAGAAGGGCACCAACAGAGGAUUGAGCAUCA
# B20: chr12:3264740:3264741:-_ENSMUSG00000020671_ENSMUST00000021001|mus_mus|FALSE|FALSE (ssRNA)
# RNA: GGGAGUUCUACAGUCCGACGAUCCCAUAUCUGUAGCUUGAUCUUCUUUCCUUGUAGUUCCACUGUUUUGAUCUUAAAGUCUAUUCCUAUGGUGGAAAUAAAGGUGGUAUUGAAGGCAUCGUCCGAAAAACGAAAAAGGACGCACAACAGAGGAUUGAGCAUCA
# B21: chr7:92085846:92085847:+_ENSG00000157259_ENST00000287957|hu_mus|FALSE|FALSE (ssRNA)
# RNA: GGGAGUUCUACAGUCCGACGAUCGUUAAAACUGAGGCUUUAUACCUGCGAAGUAAGUAUGUCCCAGGUUUGGUUUUGUAACUACAAGUGGUUGGCAACUGUUUCCUUAAUAGUUAUCGCAGGAGUAGGUCCAACGUGAGUCCACAACAGAGGAUUGAGCAUCA
# B22: chr21:34877999:34878000:-_ENSG00000159131_ENST00000381815|hu_hu|motif|central (ssRNA)
# RNA: GGGAGUUCUACAGUCCGACGAUCGUCAAUUGCACUGUCAAAUUCUACACGAUUUUUAUACAGUUUAUGAUUAAUUACUCGGGUGGGAAUACCAGCUCUUUCCGCUUUAUCUAACCCAGCUACUGCGGCUUUGUUGGAGAUAACCAACAGAGGAUUGAGCAUCA
# Target: T1, UNK ZnF1-3
# Assay: nsRBNS (natural sequence RNA bind-n-seq); RBNS binding buffer (assumed for nsRBNS): 25 mM Tris pH 7.5, 150 mM KCl, 3 mM MgCl2, 0.01% Triton X-100, 500 ug/ml BSA, 20 U/ml SUPERase-In, 4 C; UNK is unkempt and MSI1 is Musashi-1; names of the RNAs are library labels; protein concentration not given here; high values mean tight binding
row,Binder,binding signal
1,B1,1.44 enrichment R
2,B2,0.999 enrichment R
3,B3,0.602 enrichment R
4,B4,1.77 enrichment R
5,B5,1.19 enrichment R
6,B6,0.755 enrichment R
7,B7,19.7 enrichment R
8,B8,3.59 enrichment R
9,B9,4.58 enrichment R
10,B10,0.945 enrichment R
11,B11,1.97 enrichment R
12,B12,5.94 enrichment R
13,B13,1.37 enrichment R
14,B14,21.9 enrichment R
15,B15,3.35 enrichment R
16,B16,0.477 enrichment R
17,B17,1.29 enrichment R
18,B18,0.406 enrichment R
19,B19,0.969 enrichment R
20,B20,1.8 enrichment R
21,B21,0.838 enrichment R
22,B22,0.651 enrichment R
